An excerpt weighted towards active compounds, which were near 12% of everything screened.
G9a inh – inhibitors of human histone lysine methyltransferase G9a; Potency, µM (highest dose often 102 µM), usual class: inhibitors; Q96KQ7; G9a H3K9 monomethylation, AlphaScreen, 2 h; AID 504332; 8.8% of 350,000 active; note: nearly all actives have a fitted effect of over 75% in size
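Quantitative HTS format: methyltransferase activity on a biotin-tagged H3K9 peptide is measured by AlphaScreen, using a rabbit anti-monomethyl-H3K9 antibody with streptavidin donor and anti-IgG acceptor beads. Final levels are 20 nM enzyme, 500 nM peptide, 20 uM SAM; 2 h RT.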
HP1b binding inh – blocks HP1-beta chromodomain binding to methylated histone tails; 0.56% of 390,000 active; AlphaScreen HP1-beta / biotin-H3K9me3 peptide binding; Potency, µM (top dose mostly 114 µM), most hits filed as inhibitors; P83916; note: nearly all actives have a fitted effect of over 70% in size
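Compound inhibition of the preformed complex between 50 nM HP1-beta and 50 nM biotinylated H3K9me3 peptide was read by AlphaScreen. Buffer was PBS pH 7.4 with 0.01% Tween-20. Incubations ran 30 min at room temperature, with 10 ug/mL donor/acceptor beads.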
BAZ2B inh – BAZ2B (human) inhibition; Q9UIF8; AlphaScreen BAZ2B-H3K14Ac peptide displacement; Potency, µM (highest dose often 114 µM), actives largely listed as inhibitors; 4.4% of 360,000 active; AID 504333; note: nearly all actives have a fitted effect of over 60% in size
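Compounds, titrated to a top concentration of 110 uM, were incubated 30 min at room temperature with preformed BAZ2B/acetyl-K14 H3 peptide complex (50 nM each). Proximity signal was measured by AlphaScreen after 20 min with beads.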
PLK1 PBD inh – inhibitors of human PLK1 polo-box domain binding | 2.8% of 360,000 active | AID 720504 | Plk1 PBD binding of FITC phosphopeptide, fluorescence polarization | P53350 | Potency, µM, most hits filed as inhibitors; note: series mostly up to about 57 µM; nearly all actives have a fitted effect of over 65% in size
Target sequence (P53350 whole entry, looked up, the tested form may be a part): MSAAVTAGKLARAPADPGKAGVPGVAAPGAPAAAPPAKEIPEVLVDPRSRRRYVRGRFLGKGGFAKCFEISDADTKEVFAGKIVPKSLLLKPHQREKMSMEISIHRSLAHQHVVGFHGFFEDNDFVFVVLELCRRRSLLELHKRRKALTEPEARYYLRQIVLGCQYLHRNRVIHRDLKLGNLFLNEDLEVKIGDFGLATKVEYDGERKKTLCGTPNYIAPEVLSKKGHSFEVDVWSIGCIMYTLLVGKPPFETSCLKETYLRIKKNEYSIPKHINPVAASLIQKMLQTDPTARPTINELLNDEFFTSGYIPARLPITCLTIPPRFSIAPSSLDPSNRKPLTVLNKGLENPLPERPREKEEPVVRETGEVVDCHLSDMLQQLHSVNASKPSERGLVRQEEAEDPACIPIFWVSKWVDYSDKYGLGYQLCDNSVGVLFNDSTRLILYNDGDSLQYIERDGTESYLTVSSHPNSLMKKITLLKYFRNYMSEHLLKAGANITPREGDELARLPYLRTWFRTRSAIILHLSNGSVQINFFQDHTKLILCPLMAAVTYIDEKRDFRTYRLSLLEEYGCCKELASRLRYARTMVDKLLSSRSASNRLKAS
JMJD2A Tudor inh – blocks the human JMJD2A Tudor domain; O75164; AlphaScreen JMJD2A-Tudor / H3K4me3 peptide binding; Potency, µM (doses to about 114 µM), hits mostly inhibitors; 4.4% of 390,000 active; note: nearly all actives have a fitted effect of over 50% in size
Sfp inh – blocks B. subtilis Sfp PPTase activity; Q9F4F7; Biochemical Sfp PPTase activity, qHTS; Potency, µM, actives largely listed as inhibitors; 3.5% of 310,000 active;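 note: the enzyme is Sfp with the accession as filed and its product quenches rhodamine fluorescence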
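Fluorescence-quenching assay with 15 nM Sfp, 5 uM rhodamine-CoA and 12.5 uM BHQ-2-labelled ybbR peptide in pH 7.6 Hepes/MgCl2 buffer. Enzyme was pre-incubated with compound for 15 min at room temperature. Rate was taken from the 30-min fluorescence change (525/598 nm).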
Hits are given with their value; - = inactive; ? = inconclusive; . = no result shown; ! = not confirmed by another sample; [ ] = remark or other dose. Calls come from the whole dose curve; as a rule, active = well fitted curve in the direction sought with a large enough effect; inconclusive = small, poorly fitted or top-dose-only effect, or another doubt; inactive = no such curve, though single readings can be large; an effect the other way counts as inactive or inconclusive.

SMILES	G9a inh	HP1b binding inh	BAZ2B inh	PLK1 PBD inh	JMJD2A Tudor inh	Sfp inh
Cc1ccc(C(=O)C2=C(O)C(=O)N(Cc3cccnc3)C2c2ccc(Cl)cc2)o1 (stereo not given)	50.1µM	-	-	-	-	-
CC1=CC(=NOS(=O)(=O)c2ccc(C)cc2)CC(C)(C)C1	.	.	.	-	.	.
COC(CN(C(=O)CCl)C(C(=O)NC1CCCCC1)c1ccc(Cl)cc1)OC (stereo not given)	-	-	-	-	-	-
O=C(Nc1ccc(Cl)cc1)C1CCN(S(=O)(=O)c2ccc(Br)s2)CC1	-	-	-	.	-	.
COc1ccc(NC(C)C(=O)Nc2ccc(C(C)(C)C)cc2)cc1Cl (stereo not given)	?	-	45µM	-	?	-
CCCCN(CC)CCNC(=O)c1nn(C)c2c1CS(=O)(=O)c1ccccc1-2	-	-	-	.	-	.
NCCNC(=O)c1ccc(Cl)cn1	-[12.7 µM]	.	.	.	.	?
O=C1C=C(Nc2ccc(Cl)cc2Cl)CC(c2ccco2)C1 (stereo not given)	50µM	-	-	-	-	-
O=C(CSc1nnc(NC(=O)C2CC(=O)N(c3ccccc3)C2)s1)NC1CCCC1 (stereo not given)	-	-	-	-	-	-
Nc1ncnc(Sc2ncccn2)c1[N+](=O)[O-]	?	-	79µM	?	-	35µM
C[C@@]12CCC[C@H]1C1CC[C@H]3C[C@H](O)CC[C@]3(C)C1CC2 (stereo not given in full)	-	.	.	.	.	-
O=C(CN1C(=O)NC2(CCCC2)C1=O)NNC(=O)c1ccc(Br)cc1	-	-	-	-	3.2µM	.
COc1ccc(CN(CC2CCCO2)C(=O)c2cc3sccc3n2C)c(OC)c1 (stereo not given)	?	-	56.2µM	-	?	-
Cc1cc(C)n2nc3nc(N4CCCCC4)nc(-c4ccco4)c3c2n1	3.98µM	-	79.4µM	?	?	?
COc1ccc(C2Nc3ccccc3C(=O)N2CC(C)(C)C)cc1COc1ccc(NC(C)=O)cc1 (stereo not given)	.	.	.	.	56µM	.
O=C(CSc1nc(-c2ccccc2)nc2c1CCCC2)c1ccc(F)cc1	-	-	-	.	-	.
CC(C)=NNc1nc(-c2ccc(N3C(=O)CCC3=O)cc2)cs1	?	-	?	?	-	20µM
CCN(c1ccccc1)S(=O)(=O)c1ccc(OC)c(NC(=O)COc2ccc(C(C)=O)cc2)c1	56µM	-	-	-	-	.
COC(=O)C(=O)/C=C(\O)c1ccc(C)cc1	2µM	-	?	-	79µM	?
CC(C)CN(C(=O)COC(=O)CSc1ccc([N+](=O)[O-])cc1)C1CCS(=O)(=O)C1 (stereo not given)	-	-	-	19µM	-	.
C=CCN(CC=C)C(=S)NC(=O)/C=C/c1ccccc1	-	?	-	15µM	22µM	-
CCOc1ccc(S(=O)(=O)N2CC(=O)Nc3ccccc32)cc1	-	-	-	-	-	-
COc1ccccc1Nc1nc(-c2cccc([N+](=O)[O-])c2)cs1	?	-	?	-	?	11µM
COc1ccccc1C(=O)NC(CCSC)C(=O)OCC(=O)N1CCN(S(=O)(=O)c2ccc(C)cc2)CC1 (stereo not given)	.	-	.	-	-	.
COc1cccc(NC(=O)Cn2nc(C)c3c(C)n(-c4ccccc4)nc3c2=O)c1	-	-	-	.	-	.
SMILES	G9a inh	HP1b binding inh	BAZ2B inh	PLK1 PBD inh	JMJD2A Tudor inh	Sfp inh
O=C(Cc1cccs1)Nc1ccc(S(=O)(=O)Nc2ncccn2)cc1	?	-	56µM	-	79µM	-
Cc1cc(-c2nnc(SCCC(=O)Nc3ccccc3)o2)no1	-	-	-	-	-	-
CC(C)c1nc2sc(C(=O)O)c(N)c2c2c1CCCC2	?	-	-	?	-	56.2µM
O=C(c1ccccc1)[C@@H]1[C@@H](C(=O)c2ccc(F)cc2)[C@@]2(C(=O)Nc3ccccc32)[C@H]2c3ccccc3C=CN12	12.6µM	-	-	-	-	-
CNC1CCCN(c2c(F)cc3c(=O)c(C(=O)O)cn(C4CC4)c3c2OC)C1 (stereo not given)	-[12.7 µM]	.	.	.	.	-
CCOCCCNCc1ccc(OC)cc1	-[12.7 µM]	-	?	-	4µM	-
CC(c1ccco1)N(C(=O)c1ccccc1NS(=O)(=O)c1ccc(Cl)cc1)c1ccccn1 (stereo not given)	?	-	-	-	-	-
COC(=O)c1ccc(CSc2nnc(NCc3ccccc3)s2)o1	50µM	-	-	-	-	-
Nc1c(C(=O)N2CCOCC2)sc2nc3c(cc12)CCCC3	?	-	-	-	-	-
CCOCc1cnc(C)nc1NCC(=O)c1c(C)n(C)c2ccc(OC)cc12	14µM	-	50µM	-	-	-
CCOC(=O)C(=O)C1(C(=O)OCC)Oc2cc(OC)cc(OC)c2C(=O)C1c1ccccc1 (stereo not given)	.	.	.	.	.	-
COc1cccc(C(=O)N(Cc2sccc2C)C2CCS(=O)(=O)C2)c1 (stereo not given)	-	-	-	.	-	.
Cc1cc2oc(C(=O)NCCc3ccc(S(N)(=O)=O)cc3)cc(=O)c2cc1C	-	-	-	26.7µM	?	-
O=C(CCn1cnc2ccccc2c1=O)NCc1ccccc1	?	-	?	.	89µM	.
CC1=C/C(=C/N(C)c2ccccc2)C(=O)S1	?	?	?	27µM	?	28µM
O=C(Sc1n[nH]c(=O)[nH]c1=O)c1ccccc1	.	?	.	5.32µM	7.08µM	.
COc1ccc(C(=O)/C=C/c2cn(CC(O)CN(CC(C)C)CC(C)C)c3ccccc23)cc1OC (stereo not given)	-	-	-	.	-	.
CCN(CC)c1ccc(/C=N/NC(=O)OC)c(O)c1	?	-	-	-	-	-
CCCSc1nc(C)c(-c2csc(C(C#N)=C3CCCC3)n2)cc1C#N	?	-	20µM	-	50µM	71µM
Cc1ccc(-c2n[nH]c(=O)c3ccccc23)cc1N	-	-	-	-	-	-
CCOC(=O)[C@]12CCCC=C1N(CCC1=CCCCC1)C(=O)[C@H](CC(=O)NCCCN1CCCC1=O)C2	.	.	.	-	.	.
CCc1nnc(NC(=O)c2cccc(OC)c2)s1	-	-	-	-	-	-
O=[N+]([O-])C1=CC=C2C(=NC3(CCCCC3)N2O)C1=NC1CCCCC1	.	13µM	3.2µM	-	?	-
CC(C)C(=O)N1c2nc(C(C)C)nn2C2(CCCCC2)[C@@H]2CCCC[C@@H]21	-	-	-	.	-	.
CCC(=O)N1c2ccc(S(=O)(=O)CCC(=O)N3CCN(c4ccc(F)cc4)CC3)cc2CC1C (stereo not given)	?	-	.	.	-	.
SMILES	G9a inh	HP1b binding inh	BAZ2B inh	PLK1 PBD inh	JMJD2A Tudor inh	Sfp inh
COc1ccc(CN2CCNC(=O)C2CC(=O)NCc2cccc(C)n2)c(OC)c1 (stereo not given)	-	-	?	-	-	-
CCOc1ccc(CCN2C(=S)N([C@@H](CC(C)C)CN3CCC[C@@H]3CN3C(=S)NC[C@@H]3Cc3ccccc3)C[C@@H]2Cc2ccc(O)cc2)cc1	.	.	.	-	.	.
NS(=O)(=O)c1ccc2c(c1)C(=NO)c1cc(S(N)(=O)=O)ccc1-2	?	-	-	-	-	-
CC(C)(C)NC(=O)COc1ccc(CNCc2cccnc2)cc1	-	-	?	?	89µM	-
CC(C)c1ccc(CNn2cnnc2)cc1	-	-	-	26.7µM	?	-
CCOC(=O)C(=O)N1CCN(c2cc3c(cc2[N+](=O)[O-])n(C)c(=O)n3C)CC1	-	-	50µM	-	-	-
